Compound activity from PubChem.
Rab9 promoter act: Rab9 promoter activation; Huh7 Rab9 promoter-luciferase reporter, luminescence, 24 h; Potency, µM (highest dose often 9.22 µM), for inactives: at the top dose activation, negative = inhibition, hits mostly activators; actives 2.8% (n = 320,000); AID 485297; further: % of control where 0% means no effect; nearly all actives have a fitted effect of over 60% in size
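Rab9 promoter-driven luciferase in stably transfected Huh7 cells; 1500 cells/well rested 2 h, exposed to compound in DMSO for 24 h at 37 °C, 5% CO2. Luminescence read 10 min after adding luciferase reagent at ambient temperature.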
ELG1 genotox: genotoxicity induction in ELG1-luciferase HEK293T cells; HEK293T ELG1-luciferase reporter, luminescence, 16 h; Potency, µM (series often up to 46 µM), for the others: at the highest dose activity change, positive = activation, usual class: activators; actives 1.3% (n = 330,000); AID 504466; further: % of control where 0% means no effect; nearly all actives have a fitted effect of over 60% in size
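DMSO vehicle served as control against compound-treated ELG1-luciferase HEK293T cells; exposure lasted 16 hr at 37 °C and 5% CO2, followed by ONE-Glo luminescence detection after 30 min.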
NPC1 promoter act: activators of NPC1 promoter; Huh7 NPC1 promoter luciferase reporter, 24 h; Potency, µM (highest dose often 9.22 µM), for the others: at the top dose activation, hits mostly activators; actives 2.4% (n = 320,000); AID 485313; further: % of control where 0% means no effect; nearly all actives have a fitted effect of over 60% in size
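Huh7 reporter cells (NPC1 promoter driving luciferase) are dosed with compound for 24 h at 37 °C, 5% CO2; luciferase detection reagent is then added and luminescence measured after 10 min at ambient temperature.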
SMN2 splice enh: enhancers of SMN2 splice variant expression; HEK293 SMN2-luciferase splicing reporter, luminescence, 30-36 h; Potency, µM (series often up to 46.1 µM), for the others: top-dose activity change, positive = activation, most hits filed as activators; actives 2.8% (n = 210,000); further: % of control where 0% means no effect; nearly all actives have a fitted effect of over 55% in size
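qHTS luciferase splicing reporter: luminescence rises when SMN2 exon 7 is included in transfected HEK293 cells. Compound exposure lasted 30-36 h at 37C, with 4.5 mM final sodium butyrate as control, followed by a ONE-Glo read.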
FLuc modulator: counter-screen for miR-21 project: firefly luciferase inhibitors or activators | P08659 | purified FLuc, Km substrates, luminescence inhibition | Potency, µM (highest dose often 57.5 µM), without a hit: top-dose activity change, negative = inhibition, hits mostly inhibitors | actives 6.9% (n = 360,000);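 further: plate controls were vehicle for no effect and reference inhibitor for full effect; nearly all actives have a fitted effect of over 55% in size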
Target sequence (P08659 whole entry, looked up): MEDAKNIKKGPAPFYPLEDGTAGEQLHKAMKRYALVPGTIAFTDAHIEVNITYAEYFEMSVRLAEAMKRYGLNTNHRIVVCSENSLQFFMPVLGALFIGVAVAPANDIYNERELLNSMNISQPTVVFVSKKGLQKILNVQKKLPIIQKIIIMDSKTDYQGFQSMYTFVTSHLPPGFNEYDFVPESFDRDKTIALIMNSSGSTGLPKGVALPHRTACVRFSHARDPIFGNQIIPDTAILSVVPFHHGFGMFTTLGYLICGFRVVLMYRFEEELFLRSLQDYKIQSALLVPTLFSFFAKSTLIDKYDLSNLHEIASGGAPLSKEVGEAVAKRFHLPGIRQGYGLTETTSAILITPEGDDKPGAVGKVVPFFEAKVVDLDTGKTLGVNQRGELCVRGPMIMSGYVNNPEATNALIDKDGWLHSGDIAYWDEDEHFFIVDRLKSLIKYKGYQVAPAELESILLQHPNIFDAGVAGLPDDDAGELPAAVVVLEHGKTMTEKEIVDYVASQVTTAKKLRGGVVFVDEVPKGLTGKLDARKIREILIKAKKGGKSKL
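Biochemical qHTS of compounds, final roughly 60 µM downward over six points, against 10 nM purified firefly luciferase using Km concentrations of substrates (10 uM D-luciferin, 10 uM ATP) in Tris acetate pH 7.5 buffer; luminescence output.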
ELG1 repair inh: ELG1-dependent DNA repair inhibition. HEK293T ELG1-luciferase reporter, luminescence, 16 h; DNA damage induced by 5-fluorouridine. Potency, µM (doses to about 46.1 µM), for inactives: at the top dose activity change, negative = inhibition, most hits filed as inhibitors. actives 2.3% (n = 330,000); further: on the % scale 0 is the no-effect control and ±100 the full control effect; nearly all actives have a fitted effect of over 55% in size
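Step one: seed 2,000 cells per well. Step two: pin-transfer compound or DMSO alongside 5-fluorouridine. Step three: incubate 16 hr, 37 °C, 5% CO2. Step four: add ONE-Glo, wait 30 min, read luminescence.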
* = called active by the depositor. In the library only some 9.3% were active in any assay of this set; here they are far more common. The call rests on the fitted dose curve; in most records, active means well fitted curve in the direction sought with a large enough effect; inconclusive means small, poorly fitted or top-dose-only effect, or another doubt; inactive means no such curve, though single readings can be large; an effect the other way counts as inactive or inconclusive. Potency means the concentration at half of the fitted maximal effect.

Results for O=C1NC(=O)/C(=C\c2ccc(OCc3cccc(C(=O)O)c3)c(Cl)c2)N1 ?
Rab9 promoter act: 2.2µM*; ELG1 genotox: -3%; NPC1 promoter act: inconclusive; SMN2 splice enh: 11µM*; FLuc modulator: 0.6µM*; ELG1 repair inh: inconclusive

What do the screens show for `CCOC(=O)CSc1nc2c(c(=O)[nH]1)C(C)(CC)Cc1ccccc1-2` (configuration not stated)?
Rab9 promoter act: -10%; ELG1 genotox: inconclusive; NPC1 promoter act: -8%; FLuc modulator: 5%; ELG1 repair inh: -9%

How did CCCCOc1c(Br)cc(CNCCCN2CCOCC2)cc1OC do in these assays?
Rab9 promoter act: 2%; ELG1 genotox: -5%; NPC1 promoter act: 0%; FLuc modulator: 3%; ELG1 repair inh: -7%

What do the screens show for `O=C(CSc1ncc(S(=O)(=O)c2ccc(Cl)cc2)c(=O)[nH]1)Nc1cccc(C(F)(F)F)c1`?
SMN2 splice enh: 5%; FLuc modulator: inconclusive

What do the screens show for `O=C(Nc1ccccc1O)c1ccc([N+](=O)[O-])cc1`?
Rab9 promoter act: 29%; ELG1 genotox: -4%; NPC1 promoter act: inconclusive; FLuc modulator: -18%; ELG1 repair inh: 27%

How did CCOc1cc(NC(=S)Nc2ccc(Cl)cc2)c(OCC)cc1NC(C)=O do in these assays?
Rab9 promoter act: -7%; ELG1 genotox: -5%; NPC1 promoter act: -6%; FLuc modulator: 0%; ELG1 repair inh: 7.3µM*

What do the screens show for `Brc1ccc(-c2ccc(/C=N/Nc3nncc(-c4ccccc4)n3)o2)cc1`?
Rab9 promoter act: -1%; ELG1 genotox: -1%; NPC1 promoter act: 2%; SMN2 splice enh: -4%; FLuc modulator: -11%; ELG1 repair inh: inconclusive

How did Cc1ccc2nc(-c3ccc(O)c(O)c3)cn2c1 do in these assays?
Rab9 promoter act: 8%; ELG1 genotox: inconclusive; NPC1 promoter act: inconclusive; FLuc modulator: 3.4µM*; ELG1 repair inh: inconclusive

How did CC1CN(S(=O)(=O)c2cc(C(=O)N3CCCCC3C)ccc2Cl)CC(C)O1 (configuration not stated) do in these assays?
ELG1 genotox: 0%; ELG1 repair inh: inconclusive

Results for Nc1cc([N+](=O)[O-])ccc1C(=O)O ?
SMN2 splice enh: -6%

What do the screens show for `Cc1cccnc1NC(=O)Cn1nc(-c2ccccc2)oc1=S`?
Rab9 promoter act: 1.3µM*; ELG1 genotox: inconclusive; NPC1 promoter act: 3.2µM*; SMN2 splice enh: 3.2µM*; FLuc modulator: -7%; ELG1 repair inh: inconclusive

What do the screens show for `CC(=O)c1ccc(NC(=O)C2CC(=O)N(Cc3ccccc3)C2)cc1` (configuration not stated)?
Rab9 promoter act: inconclusive; ELG1 genotox: 18µM*; NPC1 promoter act: inconclusive; SMN2 splice enh: inconclusive; FLuc modulator: 9.5µM*; ELG1 repair inh: inconclusive

What do the screens show for `CC(=O)Nc1ccc(NC(=O)C(C)N(C)CC(=O)Nc2ccccc2Br)cc1` (configuration not stated)?
Rab9 promoter act: 1%; ELG1 genotox: 3%; NPC1 promoter act: -1%; FLuc modulator: -1%; ELG1 repair inh: 3%

How did CC(=O)c1nn(-c2ccc(C(F)(F)F)cc2)c(=O)[nH]c1=O do in these assays?
Rab9 promoter act: 6%; ELG1 genotox: 3%; NPC1 promoter act: -2%; FLuc modulator: 3%; ELG1 repair inh: 13%

Results for CCOc1ccc(CCNC(=O)c2nn(C)c3c2CS(=O)(=O)c2ccccc2-3)cc1 ?
Rab9 promoter act: -3%; ELG1 genotox: -14%; NPC1 promoter act: -6%; FLuc modulator: -1%; ELG1 repair inh: inconclusive

What do the screens show for `Cc1c(NC(=S)N/N=C/c2ccc(O)cc2)c(=O)n(-c2ccccc2)n1C`?
Rab9 promoter act: 0%; ELG1 genotox: 0%; NPC1 promoter act: -7%; SMN2 splice enh: 10%; FLuc modulator: -12%; ELG1 repair inh: 5%

Results for CCc1ccc(-n2c(=O)c3c4c(sc3n(Cc3ccccc3C#N)c2=O)CCC4)cc1 ?
SMN2 splice enh: -3%; FLuc modulator: -2%

What do the screens show for `COc1ccc(OCc2cc(C(=O)NCCCc3ccccc3)no2)c(Cl)c1`?
Rab9 promoter act: 5%; ELG1 genotox: -9%; NPC1 promoter act: -20%; FLuc modulator: inconclusive; ELG1 repair inh: -11%

How did Cc1nc2nc[nH]n2c(=O)c1CCOC(=O)c1ccccc1F do in these assays?
Rab9 promoter act: 13%; ELG1 genotox: 3%; NPC1 promoter act: -4%; FLuc modulator: 11µM*; ELG1 repair inh: -10%

What do the screens show for `COC(=O)c1cnn(-c2cc(Oc3ccccc3)ncn2)c1N`?
Rab9 promoter act: 2.5µM*; ELG1 genotox: inconclusive; NPC1 promoter act: inconclusive; FLuc modulator: inconclusive; ELG1 repair inh: inconclusive

What do the screens show for `Cc1ccnc(Nc2nc(-c3ccc(O)cc3O)cs2)c1`?
Rab9 promoter act: inconclusive; ELG1 genotox: 14%; NPC1 promoter act: inconclusive; FLuc modulator: 17µM*; ELG1 repair inh: 0%

Results for O=C(NCCc1ccccc1)c1cc2ccccc2oc1=O ?
Rab9 promoter act: 8%; ELG1 genotox: 0%; NPC1 promoter act: inconclusive; FLuc modulator: inconclusive; ELG1 repair inh: inconclusive

How did CCN(CC)S(=O)(=O)c1ccc2nc(NC(=O)c3ccco3)sc2c1 do in these assays?
Rab9 promoter act: 8%; ELG1 genotox: 4%; NPC1 promoter act: 16%; SMN2 splice enh: 12%; FLuc modulator: 19µM*; ELG1 repair inh: inconclusive

Results for Cc1ccc(-c2cc(-c3ccccc3)no2)cc1 ?
Rab9 promoter act: 0.32µM*; ELG1 genotox: inconclusive; NPC1 promoter act: 0.63µM*; FLuc modulator: 0.3µM*; ELG1 repair inh: inconclusive

What do the screens show for `CCOC(=O)[C@H]1[C@H]2COc3cc(OC)ccc3[C@@H]2N2C(=O)c3cc(F)ccc3NC(=O)[C@@]12C`?
Rab9 promoter act: -4%; ELG1 genotox: 3%; NPC1 promoter act: -5%; FLuc modulator: -2%; ELG1 repair inh: 4%

What do the screens show for `COc1ccc(/C=C/C(=O)Nc2cc(C)nn2-c2nc3ccccc3[nH]2)cc1`?
Rab9 promoter act: inconclusive; ELG1 genotox: 7%; NPC1 promoter act: 4µM*; SMN2 splice enh: 11µM*; FLuc modulator: 1.7µM*; ELG1 repair inh: inconclusive

Results for COc1cc(NC(=O)c2cccc(C)c2)ccc1NC(=O)c1cc2ccccc2o1 ?
Rab9 promoter act: -10%; ELG1 genotox: inconclusive; NPC1 promoter act: -8%; FLuc modulator: -19%; ELG1 repair inh: 19%
